Source: PubChem BioAssay
Where “and” joins values, the source holds several entries; their conditions need not be identical. Identical values can stand only once. Calls of active or inactive are those of the source. Unless noted, no rule for the calls is given here.

Legend:
[1] = compound effects on lung adenocarcinoma cell viability – A549, calcein-AM fluorescence, 48 h, basal, profiling panel (AID 1162); details: higher = more signal; also: test concentration not given here
[2] = compound effects on differentiated 3T3-L1 adipocyte viability – cell-based, 3T3-L1 adipocytes, calcein-AM fluorescence, 48 h, basal, profiling panel (AID 1163); details: 3T3-L1 adipocytes viability, higher = more signal; also: test concentration not given here
[3] = compound effects on hepatocellular carcinoma cell viability – HepG2, calcein-AM fluorescence, 48 h, basal, profiling panel (AID 1164); details: higher = more signal; also: test concentration not given here
[4] = compound effects on multiple myeloma cell viability – MM1S, calcein-AM fluorescence, 48 h, basal, profiling panel (AID 1165); details: higher = more signal;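 also: viability of MM1S multiple myeloma cells under basal unstimulated conditions; test concentration not given here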
[5] = calcein-AM signal in unstimulated myeloma cells – cell-based, calcein-AM fluorescence, 48 h, PK04 Diversity Set, profiling panel (AID 1166); details: RPMI8226 myeloma viability, higher = more signal;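 also: cells grown under basal conditions without added stimulus; test concentration not given here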
[6] = JC-1 mitochondrial signal, unstimulated HepG2 cells – cell-based, JC-1 fluorescence, 24 h, 100 nL compound, profiling panel (AID 1167); details: HepG2 mitochondrial potential, higher = more signal; also: test concentration not given here
[7] = JC-1 mitochondrial signal, unstimulated adipocytes – cell-based, JC-1 fluorescence, 3T3-L1 adipocytes, 24 h, 100 nL compound, profiling panel (AID 1168); details: JC-1 mitochondrial fluorescence, higher = more signal, called active from +8 up or from −8 down; also: test concentration not given here
[8] = JC-1 mitochondrial signal, unstimulated myeloma cells – cell-based, JC-1 fluorescence, RPMI8226, 24 h, 100 nL compound, profiling panel (AID 1169); details: JC-1 mitochondrial potential fluorescence, higher = more signal; also: test concentration not given here
[9] = JC-1 mitochondrial signal, unstimulated MM1S myeloma – cell-based, JC-1 fluorescence, 24 h, 100 nL compound, profiling panel (AID 1170); details: MM1S mitochondrial potential, higher = more signal; also: test concentration not given here
[10] = resazurin metabolic signal in A549 cells – cell-based, resazurin fluorescence, 24 h, PK04 Diversity Set, profiling panel (AID 1171); details: A549 viability, higher = more signal, called active from +8 up or from −8 down; also: test concentration not given here
[11] = resazurin metabolic signal in HepG2 cells – cell-based, resazurin fluorescence, 24 h, PK04 Diversity Set, profiling panel (AID 1172); details: HepG2 viability, higher = more signal; also: test concentration not given here
[12] = budding yeast growth changes without added modifier – OD600, strain BY4716, 24 h, basal condition, primary screen (AID 1173); details: S. cerevisiae BY4716 growth, OD600, 24 h; higher = more signal, called active from +8 up or from −8 down
[13] = viability profiling in MM1S myeloma cells – cell-based, resazurin fluorescence, basal, 24 h, PK04 Diversity Set, profiling panel (AID 1174); details: higher = more signal, called active from +8 up or from −8 down; also: test concentration not given here
[14] = target: Dihydroorotate dehydrogenase (quinone), mitochondrial (Plasmodium falciparum (isolate 3D7)) (UniProt Q08210); assay: inhibition of P. falciparum DHODH – biochemical, C-terminal His tag, absorbance 600 nm, primary screen (AID 1175); details: PfDHODH enzyme, DCIP absorbance 600 nm; higher = more signal, called active from +8 up or from −8 down;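 also: recombinant parasite enzyme with a five histidine tag at its C terminus; test concentration not given here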
Dihydroorotate dehydrogenase (quinone), mitochondrial (Plasmodium falciparum (isolate 3D7)), sequence (Q08210 whole entry, looked up): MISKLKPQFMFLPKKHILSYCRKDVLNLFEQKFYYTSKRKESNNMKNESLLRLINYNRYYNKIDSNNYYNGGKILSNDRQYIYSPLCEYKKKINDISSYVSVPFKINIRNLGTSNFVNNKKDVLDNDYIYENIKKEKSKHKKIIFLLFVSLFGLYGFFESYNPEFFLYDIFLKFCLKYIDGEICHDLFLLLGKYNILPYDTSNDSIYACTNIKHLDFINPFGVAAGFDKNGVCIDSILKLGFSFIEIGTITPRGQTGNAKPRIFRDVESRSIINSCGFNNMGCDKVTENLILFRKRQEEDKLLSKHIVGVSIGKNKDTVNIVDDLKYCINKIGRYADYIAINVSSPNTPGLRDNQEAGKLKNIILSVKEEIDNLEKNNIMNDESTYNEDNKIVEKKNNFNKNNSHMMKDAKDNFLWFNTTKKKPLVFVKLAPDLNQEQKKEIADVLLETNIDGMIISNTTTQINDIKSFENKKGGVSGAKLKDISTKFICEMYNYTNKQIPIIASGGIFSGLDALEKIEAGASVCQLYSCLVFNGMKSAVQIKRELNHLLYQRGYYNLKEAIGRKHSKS

[15] = inhibition of PAO1 biofilm formation – strain PAO1, LB-PBS medium, absorbance 600 nm, primary screen (AID 1176); also: test concentration not given here; details: P. aeruginosa PAO1 growth/biofilm, A600, 12 h; higher = more signal
[16] = growth modulation of vineyard yeast isolate – strain RM11-1a, OD600, basal, 24 h, primary screen (AID 1177);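 also: cultures grown under basal conditions with no added stressor; test concentration not given here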; details: S. cerevisiae RM11-1a growth, OD600, 24 h; higher = more signal, called active from +8 up or from −8 down
[17] = growth of efflux-deficient E. coli DRC39 – strain DRC39, OD650, 24 h, E. coli filamentation inducers, primary screen (AID 1178);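 also: growth measured as culture turbidity by optical density at 650 nm; test concentration not given here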; details: E. coli DRC39 acrAB, higher = more signal, called active from +8 up or from −8 down
[18] = growth of efflux-deficient E. coli DRC39 – strain DRC39, OD650, 48 h, E. coli filamentation inducers, primary screen (AID 1179);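 also: screen aims at cell division blockers that make cells filament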; details: E. coli DRC39 delta-acrAB growth, higher = more signal, called active from +8 up or from −8 down
[19] = viability profiling in RPMI8226 myeloma cells – cell-based, resazurin fluorescence, basal, 24 h, PK04 Diversity Set, profiling panel (AID 1180); details: higher = more signal;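 also: RPMI8826 multiple myeloma cell line at 5000 cells per well; test concentration not given here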
[20] = target: E3 ubiquitin-protein ligase XIAP (Homo sapiens) (UniProt P98170); assay: small molecules binding XIAP protein – biophysical, small-molecule microarray, fluorescence 635 nm, primary screen (AID 1181); details: higher = more signal;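 also: score merges 667 nm emission and signal to noise over triplicate slides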
E3 ubiquitin-protein ligase XIAP (Homo sapiens), sequence (P98170 whole entry, looked up): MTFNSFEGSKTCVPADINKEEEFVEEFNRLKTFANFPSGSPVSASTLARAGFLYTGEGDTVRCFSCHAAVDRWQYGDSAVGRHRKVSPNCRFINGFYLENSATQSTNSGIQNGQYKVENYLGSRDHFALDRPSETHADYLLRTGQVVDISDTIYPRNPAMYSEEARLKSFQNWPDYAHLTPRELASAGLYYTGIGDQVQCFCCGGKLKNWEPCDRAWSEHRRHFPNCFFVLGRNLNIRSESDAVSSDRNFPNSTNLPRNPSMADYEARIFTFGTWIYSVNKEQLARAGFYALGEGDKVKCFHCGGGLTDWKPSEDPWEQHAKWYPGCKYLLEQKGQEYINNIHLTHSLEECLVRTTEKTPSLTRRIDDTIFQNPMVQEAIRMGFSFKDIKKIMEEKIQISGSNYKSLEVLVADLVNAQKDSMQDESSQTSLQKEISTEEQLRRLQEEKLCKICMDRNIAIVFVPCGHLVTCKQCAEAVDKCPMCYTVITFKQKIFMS

## C[N+](C)(C)CCCCCCNC(=O)[C@H]1C[C@H]2C(=O)N[C@@H](CCCC[N+](C)(C)C)C(=O)N2[C@H]1c1cccc(OCCO)c1
[1]
  z-score: 0.47 and -0.453
[2]
  z-score: -0.32 and -0.34
[3]
  z-score: 0.427 and -0.245
[4]
  z-score: 0.0606 and -0.353
[5]
  z-score: 0.366 and 0.635
[6]
  z-score: -0.112 and -1.53
[7]
  z-score: 0.418 (inactive) and 0.566 (inactive)
[8]
  z-score: -0.192 and 0.231
[9]
  z-score: -0.644 and -0.272
[10]
  z-score: -0.154 (inactive) and -0.311 (inactive)
[11]
  z-score: -0.402 and -0.0872
[12]
  z-score: -0.255 (inactive) and 0.763 (inactive)
[13]
  z-score: 0.737 (inactive) and -0.541 (inactive)
[14]
  composite z-score: -2.69 (inactive) and -1.29 (inactive)
[15]
  z-score: -0.366 (inactive) and 0.146 (inactive)
[16]
  z-score: 0.297 (inactive) and 1.2 (inactive)
[17]
  z-score: 1.04 (inactive) and -0.0715 (inactive)
[18]
  z-score: 1.47 (inactive) and -0.451 (inactive)
[19]
  z-score: 0.455 and -1.29
[20]
  composite z-score: -0.0553 and -0.0559

## C=CCN(CCCC)C(=O)C1N(CCCCCCO)C(=O)C2C(C(=O)O)C3C=CC21O3 (stereo not given)
[1]
  z-score: -0.835 and -0.441
[2]
  z-score: 0.221 and -0.0736
[3]
  z-score: -1 and -0.393
[4]
  z-score: 0.62 and 1.32
[5]
  z-score: 0.646 and -0.44
[6]
  z-score: -0.253 and -0.939
[7]
  z-score: 0.051 (inactive) and -0.617 (inactive)
[8]
  z-score: 0.221 and 0.855
[9]
  z-score: -0.00969 and -0.273
[10]
  z-score: -0.59 (inactive) and -0.439 (inactive)
[11]
  z-score: 0.063 and -0.938
[12]
  z-score: 0.569 (inactive) and 0.411 (inactive)
[13]
  z-score: -0.76 (inactive) and -0.768 (inactive)
[14]
  composite z-score: -0.669 (inactive) and -0.0254 (inactive)
[15]
  z-score: 0.109 (inactive) and -0.388 (inactive)
[16]
  z-score: -0.751 (inactive) and -0.681 (inactive)
[17]
  z-score: 0.03 (inactive) and -0.0327 (inactive)
[18]
  z-score: -0.146 (inactive) and -0.105 (inactive)
[19]
  z-score: -0.704 and -0.992
[20]
  composite z-score: -0.124 and 0.18

## C=CCN(C(=O)C(c1cccs1)N(C(=O)/C=C\C(=O)O)c1c(Cl)cccc1CO)C(C)(C)C (stereo not given)
[1]
  z-score: 0.422 and -0.237
[2]
  z-score: 0.0699 and -0.221
[3]
  z-score: -0.0685 and 0.369
[4]
  z-score: 0.221 and 0.0812
[5]
  z-score: -0.511 and -0.202
[6]
  z-score: -0.99 and -0.519
[7]
  z-score: 0.563 (inactive) and 0.497 (inactive)
[8]
  z-score: -0.639 and -0.0626
[9]
  z-score: 0.923 and 0.231
[10]
  z-score: -0.493 (inactive) and -0.643 (inactive)
[11]
  z-score: -0.842 and -0.839
[12]
  z-score: 0.0318 (inactive) and -0.393 (inactive)
[13]
  z-score: -0.525 (inactive) and -0.895 (inactive)
[14]
  composite z-score: -1.77 (inactive) and -0.93 (inactive)
[15]
  z-score: -0.304 (inactive) and -0.677 (inactive)
[16]
  z-score: -0.107 (inactive) and -0.495 (inactive)
[17]
  z-score: -0.514 (inactive) and -0.291 (inactive)
[18]
  z-score: -0.372 (inactive) and -0.102 (inactive)
[19]
  z-score: -0.554 and -1.29
[20]
  composite z-score: -0.191 and 0.1

## C=CCN(CCCCC)C(=O)C1N(C(C)(C)CO)C(=O)C2C(C(=O)O)C3C=CC21O3 (stereo not given)
[1]
  z-score: -0.777 and -0.44
[2]
  z-score: -0.472 and -0.0106
[3]
  z-score: 0.174 and -0.209
[4]
  z-score: 0.369 and -0.0102
[5]
  z-score: -0.187 and -0.148
[6]
  z-score: -0.66 and -1.15
[7]
  z-score: 0.044 (inactive) and -0.845 (inactive)
[8]
  z-score: 0.776 and 0.876
[9]
  z-score: 0.861 and 0.681
[10]
  z-score: 0.0106 (inactive) and -0.0941 (inactive)
[11]
  z-score: -0.839 and -0.382
[12]
  z-score: 0.579 (inactive) and -0.295 (inactive)
[13]
  z-score: -1.09 (inactive) and -0.64 (inactive)
[14]
  composite z-score: 0.457 (inactive) and -0.446 (inactive)
[15]
  z-score: -0.91 (inactive) and -1.08 (inactive)
[16]
  z-score: -1.01 (inactive) and -1.15 (inactive)
[17]
  z-score: -0.62 (inactive) and 0.193 (inactive)
[18]
  z-score: -0.396 (inactive) and 0.2 (inactive)
[19]
  z-score: -0.725 and -0.827
[20]
  composite z-score: -0.0387 and -0.245

## CC(C)OC(=O)C=C1C[C@@H](c2ccccc2)O[C@@H](c2ccccc2)O1
[1]
  z-score: 0.604 and -0.204
[2]
  z-score: 0.211 and 0.24
[3]
  z-score: 1.57 and 0.805
[4]
  z-score: -1.8 and -3.29
[5]
  z-score: -0.192 and -1.79
[6]
  z-score: 1.06 and -0.0936
[7]
  z-score: 0.383 (inactive) and 1.71 (inactive)
[8]
  z-score: -0.374 and -0.422
[9]
  z-score: -2.57 and -3.36
[10]
  z-score: 1.28 (inactive) and 0.255 (inactive)
[11]
  z-score: 0.0904 and -0.562
[12]
  z-score: -1.21 (inactive) and -0.385 (inactive)
[13]
  z-score: 0.468 (inactive) and -3.15 (inactive)
[14]
  composite z-score: -0.125 (inactive) and -1.68 (inactive)
[15]
  z-score: 0.533 (inactive) and 0.394 (inactive)
[16]
  z-score: 0.306 (inactive) and 0.904 (inactive)
[17]
  z-score: -0.65 (inactive) and -0.601 (inactive)
[18]
  z-score: 0.945 (inactive) and 0.907 (inactive)
[19]
  z-score: 1.54 and -2.33
[20]
  composite z-score: -0.13 and 0.013

## COC(=O)C1=C(C)N(Cc2ccccc2)[C@]23O[C@](C(=O)OC)(C(=O)N2[C@@H]1c1ccccc1)[C@@H](C(=O)OC)[C@H]3C(=O)OC
[1]
  z-score: 1.59 and 1.67
[2]
  z-score: -0.0502 and -0.386
[3]
  z-score: 0.209 and 1.32
[4]
  z-score: 0.185 and 0.568
[5]
  z-score: 0.248 and 0.636
[6]
  z-score: 0.345 and 0.106
[7]
  z-score: 0.225 (inactive) and 1.49 (inactive)
[8]
  z-score: -0.866 and 0.532
[9]
  z-score: -0.142 and -0.237
[10]
  z-score: 0.415 (inactive) and -0.804 (inactive)
[11]
  z-score: 0.348 and -0.761
[12]
  z-score: 0.583 (inactive) and -0.704 (inactive)
[13]
  z-score: 0.409 (inactive) and -0.59 (inactive)
[14]
  composite z-score: 0.466 (inactive) and -0.412 (inactive)
[15]
  z-score: 0.177 (inactive) and 0.241 (inactive)
[16]
  z-score: 1.62 (inactive) and 0.72 (inactive)
[17]
  z-score: 0.148 (inactive) and 0.72 (inactive)
[18]
  z-score: 0.165 (inactive) and 0.532 (inactive)
[19]
  z-score: 0.537 and -0.332
[20]
  composite z-score: -0.17 and -0.219
